Screening results deposited in PubChem by National Center for Advancing Translational Sciences (NCATS).
DRD3 antagonist – blocks the human D3 dopamine receptor | P35462 | D3R cells, DiscoveRx beta-arrestin luminescence, antagonist mode; stronger effect = lower value | max response, negative = inhibition, % | hit rate 2.5% among 360,000 | AID 652054; in the data active = max response below about -50%; inconclusive = no clear call, values can overlap the other calls; note: % is set by controls: 0 for no effect and ±100 for the full control effect
Target sequence (P35462 whole entry, looked up): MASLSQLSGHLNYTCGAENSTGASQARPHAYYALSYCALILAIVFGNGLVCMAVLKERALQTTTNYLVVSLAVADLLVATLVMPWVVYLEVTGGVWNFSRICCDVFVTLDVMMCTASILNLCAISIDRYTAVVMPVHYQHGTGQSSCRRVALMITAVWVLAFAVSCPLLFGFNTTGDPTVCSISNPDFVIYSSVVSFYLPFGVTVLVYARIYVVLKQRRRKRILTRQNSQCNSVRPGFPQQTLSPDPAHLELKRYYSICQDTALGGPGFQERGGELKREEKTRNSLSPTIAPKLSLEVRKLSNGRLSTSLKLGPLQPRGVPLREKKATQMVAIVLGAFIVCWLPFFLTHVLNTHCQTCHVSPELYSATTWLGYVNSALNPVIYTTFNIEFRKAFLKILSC
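Cells plated overnight at 1500 cells/well, then exposed to library compounds with dopamine controls for 90 minutes at 37 degrees C. DiscoveRx reagent added for 30–60 minutes at room temperature; luminescence read, quantitative HTS format.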
DRD3 agonist – activates the human D3 dopamine receptor | P35462 | D3R DiscoveRx beta-arrestin cells, luminescence, 90 min | max activation, % | hit rate 0.58% among 410,000; in the data active = max activation above about 30%; note: 0% is about no effect
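Agonist-mode cell screen: cells plated at 1500/well and incubated overnight at 37 °C, then exposed to library compounds for 90 min at 37 °C. Detection reagent was added for 30–60 min at room temperature, and luminescence was read.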
IL1B secr inh – blocks inflammasome-driven IL-1 beta release; AID 743279; hit rate 4.7% among 360,000; activity change, % at 57.5 µM; THP-1 LPS/ATP IL-1B secretion, AlphaLISA, 16 h; stronger effect = lower value; in the data active = activity change below about -50%; inconclusive = mostly about -30% to -49%; note: % is set by controls: 0 for no effect and ±100 for the full control effect
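THP-1 cells pretreated 1 hr with compounds (up to 57.5 uM final), then stimulated with LPS (250 ng/mL final) plus ATP (1.25 mM final); secreted IL-1B measured by AlphaLISA after 16 hr, decreased signal indicating inhibition.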
TDP1 cell noCPT – qHTS for Inhibitors of human tyrosyl-DNA phosphodiesterase 1 (TDP1): qHTS in cells in absence of CPT. DT40 Tdp1-/- hTDP1 cells, no CPT, ATP luminescence, 48 h. Potency, µM (doses to about 46.2 µM), for the others: at the highest dose activity change, negative = growth inhibition, usual class: inhibitors. hit rate 15% among 420,000. AID 686978, 2013; note: potency is the fitted concentration of half-maximal effect; % is set by controls: 0 for no effect and ±100 for the full control effect; nearly all actives have a fitted effect of over 55% in size
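Cells were dispensed at 400 per well, compounds added by pin tool, plates incubated ≥48 hr at 37 °C, then CellTiter-Glo added for 30 min at room temperature before luminescence reading. Line: DT40 Tdp1-/- complemented with hTDP1; camptothecin omitted.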
ClpP mod – qHTS Assay for Activators of ClpP; hit rate 1.9% among 340,000; ATP-dependent Clp protease proteolytic subunit (Bacillus subtilis (strain 168)), P80244; Potency, µM (titrated, usually from 57.5 µM), for the others: top-dose activity change, negative = active; purified B. subtilis ClpP, FRET peptide cleavage, 20 min; AID 651965, 2013; active = well fitted falling curve with a large enough effect; inconclusive = small, poorly fitted or top-dose-only effect; inactive = no such curve, though single readings can be large or run the other way; note: potency is the fitted concentration of half-maximal effect; the source files actives as falling curves though it sought activators and does not explain the sign; nearly all actives have a fitted effect of over 65% in size
Target sequence (P80244 whole entry, looked up): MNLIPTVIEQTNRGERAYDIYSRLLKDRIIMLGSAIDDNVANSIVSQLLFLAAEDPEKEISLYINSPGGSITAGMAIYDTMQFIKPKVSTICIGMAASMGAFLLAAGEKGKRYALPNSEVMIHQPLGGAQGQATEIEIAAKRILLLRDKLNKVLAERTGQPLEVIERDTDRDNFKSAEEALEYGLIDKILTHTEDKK
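FRET quenching reversal measured ClpP activation: 10 microg/mL B. subtilis ClpP at pH 8 with the FRET-FV decapeptide, read at 430 nm after 320 nm excitation. The 20-min minus 0-min signal was scaled between DMSO/no-enzyme wells and ADEP (5.8 microM final).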
TDP1 cell CPT – growth inhibition of DT40 Tdp1-/-;hTDP1 cells with camptothecin (screen for TDP1 inhibitors); Potency, µM (titrated, usually from 46.2 µM), without a hit: at the highest dose activity change, negative = growth inhibition, most hits filed as inhibitors; chicken DT40 Tdp1-/-;hTDP1 cells + 20 nM CPT, ATP luminescence, 48 h; hit rate 12% among 420,000; AID 686979; note: potency is the fitted concentration of half-maximal effect; % is set by controls: 0 for no effect and ±100 for the full control effect; nearly all actives have a fitted effect of over 55% in size
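Chicken DT40 Tdp1-/- cells complemented with human TDP1, 400 cells/well, exposed to compounds plus 20 nM camptothecin for at least 48 h at 37 C; viability read as ATP content by CellTiter-Glo luminescence.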
Active calls of the source: *. Shown are actives, neighbours in structure and some others; about 21% of the full set was active somewhere. Unless noted, calls come from the whole dose curve; as a rule, active = well fitted inhibition curve with a large enough effect; inconclusive = small, poorly fitted or top-dose-only effect; inactive = flat fitted curve, though single readings scatter.

Screening C[C@H]1CN([C@@H](C)CO)S(=O)(=O)c2ccc(C#Cc3ccccn3)cc2O[C@H]1CN(C)Cc1ccc(F)cc1 returned DRD3 antagonist -7.5, DRD3 agonist 8.2, IL1B secr inh -24.1, TDP1 cell noCPT inconclusive, ClpP mod 0.3% and TDP1 cell CPT inconclusive.
Cc1ccc(Cl)cc1N1CCN(C(=O)c2ccc3c(c2)N(Cc2ccc(F)cc2)CCS3)CC1 was read as DRD3 agonist -3.7, TDP1 cell noCPT inconclusive, ClpP mod 4.1% and TDP1 cell CPT inconclusive.
Screening CC1=C(c2ccccc2)C(O)(c2ccccc2)C(C)C1=O (stereo unspecified) returned DRD3 antagonist -7.2, DRD3 agonist 0.5, IL1B secr inh 57.5, TDP1 cell noCPT 16.4µM* and TDP1 cell CPT 16.4µM*.
For Cc1ccc(N(CC(=O)NCCc2ccc(Cl)cc2)S(=O)(=O)N(C)C)cc1 the results were DRD3 agonist 9.7, TDP1 cell noCPT inconclusive, ClpP mod 0.6% and TDP1 cell CPT inconclusive.
Screening CC[C@H](C)[C@H](NC(=O)OCc1ccccc1)C(=O)OCC(=O)N1CCN(c2ccc(F)cc2)CC1 returned DRD3 antagonist 4.2, DRD3 agonist 0.3, IL1B secr inh -6.7, TDP1 cell noCPT inconclusive, ClpP mod 0.8% and TDP1 cell CPT inconclusive.
Cc1onc(-c2ccccc2Cl)c1C(=O)N(Cc1nc(-c2ccccc2)no1)C1CCCCC1 was read as DRD3 antagonist 21.5, DRD3 agonist -2.7, IL1B secr inh 6.6, TDP1 cell noCPT 18.4µM*, ClpP mod 0.1% and TDP1 cell CPT inconclusive.
Screening O=C(COC(=O)CCC(=O)c1cccs1)NC1CC1 returned DRD3 antagonist 1.8, DRD3 agonist 3.7, IL1B secr inh 4.8, TDP1 cell noCPT 0.2%, ClpP mod 2.1% and TDP1 cell CPT -0.2%.
`CN(C)CCN(C(=O)c1cccs1)c1nc2cc3c(cc2s1)OCCO3` gave DRD3 antagonist -25.2, DRD3 agonist -8.9, IL1B secr inh -10.9, TDP1 cell noCPT 23.1µM*, ClpP mod -0.9% and TDP1 cell CPT inconclusive.
Screening CN(C)c1ccc(C2Nc3ccccc3C(=O)N2CCCN2CCOCC2)cc1 (stereo unspecified) returned DRD3 antagonist -9.9, DRD3 agonist -9.7, IL1B secr inh 7.3, TDP1 cell noCPT -22.1%, ClpP mod -2.2% and TDP1 cell CPT -11.0%.
Screening CC1Cc2ccccc2N1S(=O)(=O)c1cccc(C(=O)N2Cc3ccccc3CC2C(N)=O)c1 (stereo unspecified) returned DRD3 antagonist -5.6, DRD3 agonist 3.4, IL1B secr inh 18.1, TDP1 cell noCPT 8.2µM*, ClpP mod -3.5% and TDP1 cell CPT 16.4µM*.
For O=C(NN=Cc1c(O)ccc2ccccc12)c1ccncc1 the results were DRD3 antagonist 38.7, DRD3 agonist 9.7, IL1B secr inh 91.1, TDP1 cell noCPT 3.66µM*, ClpP mod -1.2% and TDP1 cell CPT 4.61µM*.
For Cc1ccc(CNC(=O)CCCCn2c(=O)c3ccccc3n(Cc3c(C)cc(C)cc3C)c2=O)cc1 the results were DRD3 agonist 5.8, TDP1 cell noCPT -9.8%, ClpP mod 0.3% and TDP1 cell CPT -1.2%.
Screening Cc1nc2ccc(NC(=O)Cc3ccccc3F)cc2s1 returned DRD3 antagonist -7.2, DRD3 agonist 3.2, IL1B secr inh 0.1, TDP1 cell noCPT inconclusive and TDP1 cell CPT 14.9%.
For CS(=O)(=O)N1CCC2(CC1)CN(C(=O)Nc1cccc(C#N)c1)C2 the results were TDP1 cell noCPT 3.6% and TDP1 cell CPT -1.3%.
COc1ccc(C(=O)O/N=C2\CCS(=O)(=O)c3sccc32)cc1 was read as DRD3 antagonist 37.0, DRD3 agonist 1.6, IL1B secr inh 29.4, TDP1 cell noCPT 5.3%, ClpP mod -1.7% and TDP1 cell CPT 1.1%.
Screening COc1ccc(N2CCN(C(=O)CN3C(=O)CSc4c3c(C)nn4-c3ccccc3)CC2)cc1 returned DRD3 agonist 5.8, TDP1 cell noCPT inconclusive, ClpP mod -11.6% and TDP1 cell CPT inconclusive.
O=C(CSc1nnnn1C1CCCCC1)Nc1cccc(NC(=O)c2ccco2)c1 was read as DRD3 antagonist -15.1, DRD3 agonist 4.1, IL1B secr inh -22.6, TDP1 cell noCPT 4.11µM*, ClpP mod -0.1% and TDP1 cell CPT 5.8µM*.
CC(NC(=O)c1cccc(F)c1)C1CC2CCC1C2 (stereo unspecified) was read as DRD3 antagonist -6.5, DRD3 agonist -2.5, IL1B secr inh 1.3, TDP1 cell noCPT -25.8% and TDP1 cell CPT -0.8%.
`O=C(Nc1nccs1)c1nc[nH]c1C(=O)N1CCN(c2ccccc2)CC1` gave DRD3 antagonist -8.9, DRD3 agonist 31.0*, IL1B secr inh -27.1, TDP1 cell noCPT -15.3%, ClpP mod 0.0% and TDP1 cell CPT -3.0%.
`O=C(COC(=O)c1ccc[nH]c1=O)Nc1cc(S(=O)(=O)N2CCCCCC2)ccc1Cl` gave DRD3 antagonist 19.6, DRD3 agonist 5.2, IL1B secr inh 2.5, TDP1 cell noCPT 30.4%, ClpP mod -6.8% and TDP1 cell CPT 0.0%.
For COc1cccc(C2C(C(=O)Nc3ccccc3)=C(C)Nc3nc(-c4ccccc4)nn32)c1OC (stereo unspecified) the results were DRD3 agonist -11.1, TDP1 cell noCPT inconclusive, ClpP mod -1.4% and TDP1 cell CPT 16.4µM*.
Screening Clc1ccccc1-c1nc2nc3ccccc3nc2n1-c1ccc2c(c1)OCO2 returned DRD3 antagonist 7.0, DRD3 agonist 15.9, IL1B secr inh -9.5, TDP1 cell noCPT 23.1µM*, ClpP mod -8.7% and TDP1 cell CPT inconclusive.
CCCCN(CCCC)C(=O)CN(C)S(=O)(=O)c1ccc2c(c1)c(=O)n(C)c(=O)n2C was read as DRD3 agonist -11.4, TDP1 cell noCPT inconclusive, ClpP mod -5.7% and TDP1 cell CPT 23.1µM*.
Screening CCOc1ccc(-c2cc(C(=O)N/N=C/c3cccnc3)c3ccccc3n2)cc1 returned DRD3 antagonist 14.3, DRD3 agonist 0.4, IL1B secr inh 23.3, TDP1 cell noCPT 1.84µM*, ClpP mod inconclusive and TDP1 cell CPT 2.31µM*.
CC1=C(O)C(=O)OC1c1c(Cl)cccc1Cl (stereo unspecified) was read as DRD3 antagonist 5.0, DRD3 agonist 5.5, IL1B secr inh 33.4, TDP1 cell noCPT -0.1% and TDP1 cell CPT -13.2%.
For CCN1C(=O)/C(=C/c2ccc(N3CCCC3)cc2)NC1=S the results were DRD3 antagonist -13.6, DRD3 agonist 2.5, IL1B secr inh -67.4*, TDP1 cell noCPT 23.1µM*, ClpP mod 0.8% and TDP1 cell CPT 23.1µM*.
`Cc1cc(C)nc(-n2nc(C)c3c2N(Cc2ccccc2F)C(=O)CC3c2ccc(Cl)cc2)n1` (stereo unspecified) gave DRD3 agonist -12.9, TDP1 cell noCPT 23.1µM*, ClpP mod 3.5% and TDP1 cell CPT 23.1µM*.
